Inconclusive results are not listed. Activity calls are given as the source filed them. Unless noted, calls come from the whole dose curve; as a rule, active = well fitted curve in the direction sought with a large enough effect; inconclusive = small, poorly fitted or top-dose-only effect, or another doubt; inactive = no such curve, though single readings can be large; an effect the other way counts as inactive or inconclusive.
Legend:
[1] = target: T1, Hexokinase-4 (Homo sapiens) + Glucokinase regulatory protein (Homo sapiens) (UniProt P35557+Q14397); assay: qHTS assay for inhibitors of recombinant human GCK-GKRP interaction: Diaphorase-coupled assay (AID 743205)
T1 sequence (P35557 whole entry, looked up): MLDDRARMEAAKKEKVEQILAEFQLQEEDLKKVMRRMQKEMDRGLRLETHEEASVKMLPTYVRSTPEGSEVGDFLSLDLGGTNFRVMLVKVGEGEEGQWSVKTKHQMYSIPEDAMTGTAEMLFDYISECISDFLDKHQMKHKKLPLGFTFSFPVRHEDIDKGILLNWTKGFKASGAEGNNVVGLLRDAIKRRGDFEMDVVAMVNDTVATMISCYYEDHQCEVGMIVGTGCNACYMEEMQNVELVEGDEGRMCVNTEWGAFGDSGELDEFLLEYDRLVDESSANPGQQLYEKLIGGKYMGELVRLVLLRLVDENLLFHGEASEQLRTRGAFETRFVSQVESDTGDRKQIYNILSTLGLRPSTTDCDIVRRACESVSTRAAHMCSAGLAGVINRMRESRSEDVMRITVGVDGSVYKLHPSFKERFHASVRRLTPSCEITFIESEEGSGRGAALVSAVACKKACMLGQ
T1 sequence (Q14397 whole entry, looked up): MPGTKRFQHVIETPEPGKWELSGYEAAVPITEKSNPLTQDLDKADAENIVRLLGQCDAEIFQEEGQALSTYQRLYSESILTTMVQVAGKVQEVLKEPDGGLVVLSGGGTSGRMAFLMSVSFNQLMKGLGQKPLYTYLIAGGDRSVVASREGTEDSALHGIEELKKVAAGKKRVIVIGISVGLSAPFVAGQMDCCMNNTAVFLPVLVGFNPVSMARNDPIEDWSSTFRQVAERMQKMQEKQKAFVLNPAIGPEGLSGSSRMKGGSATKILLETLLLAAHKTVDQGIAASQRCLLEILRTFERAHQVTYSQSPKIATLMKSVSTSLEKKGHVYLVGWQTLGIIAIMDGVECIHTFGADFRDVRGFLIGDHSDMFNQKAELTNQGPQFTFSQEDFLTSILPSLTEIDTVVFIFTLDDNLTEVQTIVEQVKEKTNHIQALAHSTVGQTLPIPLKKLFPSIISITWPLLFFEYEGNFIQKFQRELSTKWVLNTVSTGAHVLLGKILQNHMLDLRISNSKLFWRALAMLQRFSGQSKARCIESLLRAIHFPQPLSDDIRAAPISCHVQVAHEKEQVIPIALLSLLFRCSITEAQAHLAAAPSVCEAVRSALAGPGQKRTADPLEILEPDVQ
Outline: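 Resorufin fluorescence (525/590 nm), read each minute over 30 min, reports GCK activity coupled via G6PDH and diaphorase. Reaction: 10 nM GST-GCK, 10 nM FLAG-GKRP, 5 mM glucose, 0.4 mM ATP, 0.15 mM NADP+, 0.1 mM resazurin.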

[2] = target: T1, Hexokinase-4 (Homo sapiens) + Glucokinase regulatory protein (Homo sapiens); assay: qHTS assay for inhibitors of recombinant human GCK-GKRP interaction: ADP-Glo assay (AID 743206);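 note: plate controls were DMSO plus enzyme for no effect and no enzyme for full effect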
Outline: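 GST-GCK and FLAG-GKRP (15 nM each in the dispensed mix, with 2 uM S6P) react with 0.4 mM ATP and 5 mM glucose (final) in Hepes pH 7.6 for 60 min at room temperature. ADP is measured by ADP-Glo luminescence.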

[3] = target: T1, Hexokinase-4 (Homo sapiens) + Glucokinase regulatory protein (Homo sapiens); assay: qHTS assay for inhibitors of recombinant human GCK-GKRP interaction: HTRF assay (AID 743207);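 note: 0% = DMSO with GCK present and -100% = DMSO wells lacking GCK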
Outline: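 HTRF read-out (ex 320 nm; 615/665 nm emission) after 60 min RT equilibration of 5 nM GST-GCK, 5 nM FLAG-GKRP, 2 uM S6P, compound and anti-FLAG/anti-GST detection antibodies; signal normalized between DMSO wells with and without GCK.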

[4] = qHTS Assay for Identifying Gametocytocidal Compounds (AID 743244); note: potency is the fitted concentration of half-maximal effect;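 for max response: % is set by controls: 0 for no effect and ±100 for the full control effect; actives lower the fluorescent signal which means gametocytes are killed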; conditions: P. falciparum 3D7 stage III-V gametocytes, alamarBlue, 72 h; max response: active compounds read low
Outline: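 Viability read-out was resazurin reduction (alamarBlue, 24 h) measured at Ex 525/Em 598 nm. Beforehand, late-stage (III-V) 3D7 P. falciparum gametocytes at 20,000 cells/well were incubated with compound 72 h at 37C under 5% CO2.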

[5] = qHTS assay for measurement of the activity of small molecule inhibitors on Zika virus induced Caspase-3 activity in human iPSC derived neural progenitor cells (hNPCs) (AID 1224857); note: nearly all actives have a fitted effect of over 65% in size; note: potency is the fitted concentration of half-maximal effect
Outline: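 Percent inhibition of virus-induced caspase-3/7 luminescence (Caspase-Glo), scaled between uninfected cells and Zika-infected cells. hNPCs received compound 1 hr before ZIKV at 2 FFU/cell, with 6 hours infection at 37 C.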

[6] = qHTS assay for measurement of the activity of small molecule inhibitors on Zika virus induced Caspase-3 activity in human astrocytoma cells (AID 1224859); note: potency is the fitted concentration of half-maximal effect
Outline: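 Luminescent caspase-3/7 read-out (30 min reagent, room temperature) in human SNB-19 cells infected 6 h with ZIKV (2 FFU/cell) after 1 h compound pre-incubation; Data were normalised to uninfected and infected wells.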

[7] = Natriuretic polypeptide receptor (hNpr1) antagonism - Pilot counterscreen GloSensor control cell line (AID 1347045; calls by dose curve; note: potency is the fitted concentration of half-maximal effect)
Outline: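 HEK293 cells carrying the GloSensor cGMP sensor (GIP/pGS-40F) were loaded with 2% GloSensor reagent for 2 h, exposed to compounds for 30 min, and then stimulated with 50 uM sodium nitroprusside for 20 min at room temperature.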

[8] = target: Atrial natriuretic peptide receptor 2 (Homo sapiens) (UniProt P20594); assay: Natriuretic polypeptide receptor (hNpr2) antagonism - Pilot subtype selectivity assay (AID 1347050; calls by dose curve; note: potency is the fitted concentration of half-maximal effect)
Atrial natriuretic peptide receptor 2 (Homo sapiens), sequence (P20594 whole entry, looked up): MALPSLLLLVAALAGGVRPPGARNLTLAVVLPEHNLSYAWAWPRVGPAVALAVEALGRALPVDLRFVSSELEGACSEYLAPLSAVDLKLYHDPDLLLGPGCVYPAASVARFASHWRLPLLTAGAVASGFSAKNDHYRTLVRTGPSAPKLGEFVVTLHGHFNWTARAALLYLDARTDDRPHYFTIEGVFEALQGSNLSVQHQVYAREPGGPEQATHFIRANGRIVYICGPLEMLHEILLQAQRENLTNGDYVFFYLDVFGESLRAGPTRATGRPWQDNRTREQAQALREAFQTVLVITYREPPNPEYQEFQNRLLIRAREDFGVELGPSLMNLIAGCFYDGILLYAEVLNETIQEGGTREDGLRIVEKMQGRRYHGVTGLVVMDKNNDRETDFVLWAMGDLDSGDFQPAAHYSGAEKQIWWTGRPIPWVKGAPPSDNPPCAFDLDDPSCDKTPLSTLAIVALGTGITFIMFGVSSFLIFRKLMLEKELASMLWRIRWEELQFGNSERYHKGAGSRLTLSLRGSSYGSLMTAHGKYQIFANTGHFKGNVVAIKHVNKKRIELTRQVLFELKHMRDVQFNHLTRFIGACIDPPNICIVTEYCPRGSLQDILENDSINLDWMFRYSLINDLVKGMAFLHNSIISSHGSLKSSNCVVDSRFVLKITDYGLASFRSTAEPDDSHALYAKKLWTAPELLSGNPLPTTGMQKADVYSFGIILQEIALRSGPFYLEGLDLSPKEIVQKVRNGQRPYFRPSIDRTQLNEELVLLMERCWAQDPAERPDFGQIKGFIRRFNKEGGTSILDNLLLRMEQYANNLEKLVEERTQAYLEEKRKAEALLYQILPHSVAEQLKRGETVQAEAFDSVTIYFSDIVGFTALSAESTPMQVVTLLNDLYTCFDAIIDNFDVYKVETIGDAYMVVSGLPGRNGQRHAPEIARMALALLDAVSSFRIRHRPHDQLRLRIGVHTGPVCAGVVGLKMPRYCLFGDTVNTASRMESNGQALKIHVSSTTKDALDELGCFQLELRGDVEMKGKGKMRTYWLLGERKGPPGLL
Outline: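 cGMP-sensor HEK293/hNpr2 cells; 2% GloSensor reagent 2 h RT; compounds 30 min; baseline luminescence read; 1 nM hNppC agonist 20 min RT; final luminescence read by CCD camera. Antagonism = reduced post-agonist signal.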

[9] = target: Atrial natriuretic peptide receptor 1 (Homo sapiens) (UniProt P16066); assay: Natriuretic polypeptide receptor (hNpr1) antagonism - Pilot screen (AID 1347049; calls by dose curve;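 note: agonist-evoked cGMP luminescence read 20 min after hNppA addition; series mostly up to about 58 µM; % is set by controls: 0 for no effect and ±100 for the full control effect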)
Atrial natriuretic peptide receptor 1 (Homo sapiens), sequence (P16066 whole entry, looked up): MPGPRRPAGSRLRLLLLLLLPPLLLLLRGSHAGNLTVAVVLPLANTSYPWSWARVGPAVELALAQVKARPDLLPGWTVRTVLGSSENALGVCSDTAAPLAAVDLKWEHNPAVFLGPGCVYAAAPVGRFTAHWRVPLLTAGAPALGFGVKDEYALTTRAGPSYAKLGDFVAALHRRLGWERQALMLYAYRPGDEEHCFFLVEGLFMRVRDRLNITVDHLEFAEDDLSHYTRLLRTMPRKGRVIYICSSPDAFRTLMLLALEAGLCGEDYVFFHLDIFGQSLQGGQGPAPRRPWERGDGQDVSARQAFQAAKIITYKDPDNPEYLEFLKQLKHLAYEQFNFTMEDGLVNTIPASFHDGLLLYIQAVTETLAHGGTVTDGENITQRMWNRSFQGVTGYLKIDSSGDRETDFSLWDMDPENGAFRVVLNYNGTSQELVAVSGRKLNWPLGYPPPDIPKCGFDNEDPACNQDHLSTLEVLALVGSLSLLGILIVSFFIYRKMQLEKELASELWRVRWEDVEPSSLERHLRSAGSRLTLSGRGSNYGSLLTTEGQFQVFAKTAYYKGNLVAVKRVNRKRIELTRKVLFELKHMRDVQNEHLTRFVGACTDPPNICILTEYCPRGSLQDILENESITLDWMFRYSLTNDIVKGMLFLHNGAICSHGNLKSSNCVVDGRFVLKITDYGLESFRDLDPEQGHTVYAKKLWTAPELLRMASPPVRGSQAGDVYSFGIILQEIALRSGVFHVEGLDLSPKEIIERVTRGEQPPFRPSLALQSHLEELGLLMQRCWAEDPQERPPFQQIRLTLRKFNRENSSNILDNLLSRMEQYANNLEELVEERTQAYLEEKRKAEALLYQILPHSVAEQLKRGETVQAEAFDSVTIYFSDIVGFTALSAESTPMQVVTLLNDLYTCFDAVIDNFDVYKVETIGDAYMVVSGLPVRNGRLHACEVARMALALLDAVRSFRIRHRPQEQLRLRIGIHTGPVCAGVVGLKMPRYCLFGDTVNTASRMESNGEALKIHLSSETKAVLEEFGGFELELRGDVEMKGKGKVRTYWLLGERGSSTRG
Outline: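 HEK293 cells co-expressing hNpr1 and the GloSensor pGS-40F cGMP luciferase sensor were preloaded with 2% GloSensor reagent for 2 h. Compounds were added for 30 min at room temperature, then cells were stimulated with 0.1 nM hNppA for 20 min before luminescence readout.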

[10] = P-glycoprotein substrates identified in KB-3-1 adenocarcinoma cell line, qHTS therapeutic library screen (AID 1346986);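 note: potency is the fitted concentration of half-maximal effect; potency is for cytotoxicity meaning loss of cell viability; nearly all actives have a fitted effect of over 60% in size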
Outline: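 KB-3-1 parental cells and P-gp-overexpressing KB-8-5-11 (colchicine omitted during assay) plated at 500 cells/well, dosed in dose-response, incubated 72 h at 37 degree C. CellTiter-Glo luminescence read; KB-8-5-11 also tested with tariquidar.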

CNCCc1cnc(CCC(c2ccccc2)c2ccccc2)[nH]1
inactive: Potency [1] | Potency [2] | Potency [3] | Potency [5] | Potency [6] | Potency [7]
active: Potency [4] 1.26 µM

COc1ccc(CCn2nnnc2C2(c3ccc(C)cc3)CC2)cc1
inactive: Potency [2] | Potency [3] | max response [4] 13.1% | Potency [5] | Potency [6] | Potency [7]

CC(N)(Cc1ccc(O)c(O)c1)C(=O)O (configuration not stated)
inactive: Potency [1] | Potency [3] | max response [4] 8.06% | Potency [5] | Potency [6] | Potency [7] | Potency [8]

N[C@@H](CS(=O)O)C(=O)O
inactive: Potency [1] | Potency [2] | Potency [3] | max response [4] 27.3% | Potency [5] | Potency [6] | Potency [7]

CCCCCCCCCCCCCCCCCCOC[C@H](COP(=O)([O-])OCC[N+](C)(C)C)OC
active: Potency [7] 14.7 µM | Potency [8] 8.26 µM
inactive: Potency [1] | Potency [2] | Potency [3] | max response [4] 10.4% | Potency [5] | Potency [6]

c1ccc(C(NCCNC(c2ccccc2)c2ccccc2)c2ccccc2)cc1
inactive: Potency [1] | Potency [2] | Potency [3] | max response [4] -2.86% | Potency [5] | Potency [6]
active: Potency [7] 13.1 µM

C[N+](C)(C)CC=O
inactive: Potency [1] | Potency [2] | Potency [3] | max response [4] 21.1% | Potency [5] | Potency [6] | Potency [7] | Potency [8]

O=C(O)C1=CCNCC1
inactive: Potency [1] | max response [4] 2.03% | Potency [5] | Potency [6] | Potency [7] | Potency [8]

NOCC(=O)O
inactive: Potency [1] | Potency [2] | Potency [3] | max response [4] -2.42% | Potency [5] | Potency [6] | Potency [7] | Potency [8]

COc1cc(C(O)CO)ccc1O (configuration not stated)
inactive: Potency [1] | Potency [2] | Potency [3] | Potency [5] | Potency [6] | Potency [7]

Cn1ccnc1
inactive: Potency [1] | Potency [2] | Potency [3] | max response [4] 14.7% | Potency [5] | Potency [6] | Potency [7] | Potency [8]

COc1ccccc1N1CCN(CCCNc2c(C)c(=O)n(C)c(=O)n2C)CC1
inactive: Potency [1] | Potency [3] | max response [4] -1.96% | Potency [5] | Potency [6] | Potency [7] | Potency [8]

COc1cc(N)c(Cl)cc1C(=O)OCCN1CCCCC1
inactive: Potency [1] | Potency [2] | Potency [3] | max response [4] 4.04% | Potency [5] | Potency [6] | Potency [7] | Potency [8]

CC1C(=O)N(C)C(=O)c2nc[nH]c21 (configuration not stated)
inactive: Potency [1] | Potency [2] | Potency [3] | max response [4] 38.8% | Potency [5] | Potency [6] | Potency [7] | Potency [8]

CC(C)C[C@H](NC(=O)C1OC1C(=O)O)C(=O)NCCCCN=C(N)N (some centres not stated)
inactive: Potency [1] | Potency [2] | Potency [3] | max response [4] -4.29% | Potency [5] | Potency [6] | Potency [7] | Potency [8]

CCCCS(=N)(=O)CC[C@H](N)C(=O)O (some centres not stated)
inactive: Potency [1] | Potency [3] | max response [4] 6.27% | Potency [5] | Potency [6] | Potency [7] | Potency [8]

NC(N)=NC(N)=Nc1ccccc1
inactive: Potency [2] | Potency [3] | max response [4] 28.5% | Potency [5] | Potency [6] | Potency [7] | Potency [8]

CN(C)CCC(c1ccc(Br)cc1)c1ccccn1 (configuration not stated)
inactive: Potency [1] | Potency [3] | max response [4] 11.9% | Potency [5] | Potency [6] | Potency [7]

O=c1oc(Cl)c(Cl)c2ccccc12
inactive: Potency [1] | Potency [3] | max response [4] 31% | Potency [5] | Potency [6]
active: Potency [7] 13.1 µM | Potency [8] 13.1 µM

C[C@H](NC(=O)/C(C#N)=C/c1ccc(O)c(O)c1)c1ccccc1
inactive: Potency [1] | Potency [3] | max response [4] -11% | Potency [5] | Potency [6] | Potency [7]

CCN1C(=O)C=CC1=O
inactive: Potency [1] | Potency [2] | Potency [3] | max response [4] 14.2% | Potency [5] | Potency [6] | Potency [7]

CC(C)Cn1c(=O)n(C)c(=O)c2[nH]cnc21
inactive: Potency [2] | Potency [3] | max response [4] 4.24% | Potency [5] | Potency [6] | Potency [7]

NCCCNCCCCNCCCN
inactive: Potency [2] | Potency [3] | max response [4] 28.9% | Potency [5] | Potency [6] | Potency [7] | Potency [8]

N=C(N)c1ccccc1
inactive: Potency [1] | Potency [2] | Potency [3] | max response [4] 17.2% | Potency [5] | Potency [6] | Potency [7] | Potency [8]

Nc1ccc(-c2ccc3ccccc3n2)cc1
inactive: Potency [1] | Potency [2] | Potency [3] | max response [4] 11.1%
active: Potency [5] 7.08 µM | Potency [6] 7.08 µM | Potency [7] 14.7 µM | Potency [8] 16.5 µM

COc1cccc(OC)c1OCCNCC1CSc2ccccc2O1 (configuration not stated)
inactive: Potency [2] | Potency [3] | max response [4] 8.7% | Potency [5] | Potency [6] | Potency [7] | Potency [8]

C=CCN1CCc2c(cc(O)c(O)c2Br)[C@@H](c2ccccc2)C1
inactive: Potency [1] | Potency [2] | Potency [3] | Potency [6] | Potency [7] | Potency [9] | Potency [8]

C[C@@H](NCCc1ccc(O)cc1)[C@@H](O)c1ccc(O)cc1
inactive: Potency [1] | Potency [2] | Potency [3] | max response [4] 2.62% | Potency [6] | Potency [7] | Potency [8]

CN(CC[C@@H](Oc1ccc(C(F)(F)F)cc1)c1ccccc1)CC(=O)O
inactive: Potency [1] | Potency [2] | Potency [3] | max response [4] 25.4% | Potency [6] | Potency [7] | Potency [9] | Potency [8]

N[C@H](C(=O)O)c1cc(O)cc(O)c1
inactive: Potency [1] | Potency [2] | Potency [3] | Potency [6] | Potency [7] | Potency [9] | Potency [8]

O=C1Cc2c([nH]c3ccc(Br)cc23)-c2ccccc2N1
inactive: Potency [1] | Potency [2] | Potency [3] | Potency [6]
active: Potency [10] 11.6 µM

O=C1C2C=CC=CC2=NC(=S)N1CCN1CCC(=C(c2ccc(F)cc2)c2ccc(F)cc2)CC1 (configuration not stated)
inactive: Potency [2] | Potency [3] | max response [4] 2.83% | Potency [6] | Potency [7] | Potency [8]

COc1cc(CNC(=O)CCCCCCC(C)C)ccc1O
inactive: Potency [1] | Potency [2] | Potency [3] | Potency [6] | Potency [7] | Potency [9] | Potency [8]

From PubChem BioAssay (NCATS)
